ChEMBL document CHEMBL1961873, “Compounds: GSK PKIS; Assays: Nanosyn kinase panel” (2012)

Columns and labels:
[1] = target: T1, 3-phosphoinositide-dependent protein kinase 1 (Homo sapiens) (UniProt O15530); conditions: at 0.1 µM;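 further: values are mean inhibition of PDK1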
T1 sequence (whole entry): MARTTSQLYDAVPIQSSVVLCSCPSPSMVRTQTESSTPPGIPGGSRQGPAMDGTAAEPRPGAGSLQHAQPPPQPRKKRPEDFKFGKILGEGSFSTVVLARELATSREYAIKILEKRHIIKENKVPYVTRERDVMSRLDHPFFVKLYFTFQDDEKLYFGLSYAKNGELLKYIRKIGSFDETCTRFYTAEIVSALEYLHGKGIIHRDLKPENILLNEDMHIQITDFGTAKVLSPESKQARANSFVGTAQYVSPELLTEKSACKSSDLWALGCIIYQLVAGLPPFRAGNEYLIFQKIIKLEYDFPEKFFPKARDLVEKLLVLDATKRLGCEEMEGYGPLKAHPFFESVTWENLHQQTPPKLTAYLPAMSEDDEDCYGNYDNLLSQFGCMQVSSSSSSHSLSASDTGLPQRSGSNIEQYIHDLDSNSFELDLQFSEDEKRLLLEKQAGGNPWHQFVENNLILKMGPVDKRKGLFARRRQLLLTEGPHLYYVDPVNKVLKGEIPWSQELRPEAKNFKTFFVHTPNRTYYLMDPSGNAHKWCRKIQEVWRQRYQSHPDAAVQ

[2] = target: cAMP-dependent protein kinase catalytic subunit alpha (Homo sapiens) (UniProt P17612); conditions: at 0.1 µM
[3] = target: cAMP-dependent protein kinase catalytic subunit alpha (Homo sapiens) (UniProt P17612); conditions: at 1 µM
[4] = target: Protein kinase C alpha type (Homo sapiens) (UniProt P17252); conditions: at 0.1 µM
[5] = target: Protein kinase C alpha type (Homo sapiens) (UniProt P17252); conditions: at 1 µM
[6] = target: Protein kinase C beta type (Homo sapiens) (UniProt P05771); conditions: at 0.1 µM
Chain of Protein kinase C beta type (Homo sapiens) (P05771 2-671 limits assumed): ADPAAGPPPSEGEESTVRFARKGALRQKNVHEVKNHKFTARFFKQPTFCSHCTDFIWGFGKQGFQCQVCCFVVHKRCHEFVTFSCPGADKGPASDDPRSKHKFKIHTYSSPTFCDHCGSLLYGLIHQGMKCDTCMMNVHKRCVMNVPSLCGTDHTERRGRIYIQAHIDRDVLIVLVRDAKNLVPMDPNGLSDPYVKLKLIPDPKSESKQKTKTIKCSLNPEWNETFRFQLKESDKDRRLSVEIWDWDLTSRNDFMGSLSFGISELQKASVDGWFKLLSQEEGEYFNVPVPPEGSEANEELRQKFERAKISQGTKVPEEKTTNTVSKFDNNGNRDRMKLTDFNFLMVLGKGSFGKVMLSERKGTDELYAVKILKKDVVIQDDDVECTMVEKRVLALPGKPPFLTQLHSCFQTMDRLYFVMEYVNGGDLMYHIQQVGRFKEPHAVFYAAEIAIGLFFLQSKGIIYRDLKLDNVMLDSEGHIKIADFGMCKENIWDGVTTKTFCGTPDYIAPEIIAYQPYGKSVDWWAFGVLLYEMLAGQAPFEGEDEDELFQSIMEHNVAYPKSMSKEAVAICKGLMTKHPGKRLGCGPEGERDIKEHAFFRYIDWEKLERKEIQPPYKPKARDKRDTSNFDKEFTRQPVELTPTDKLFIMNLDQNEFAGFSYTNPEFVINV

[7] = target: Protein kinase C beta type (Homo sapiens) (UniProt P05771); conditions: at 1 µM
[8] = target: Protein kinase C eta type (Homo sapiens) (UniProt P24723); conditions: at 0.1 µM
Chain of Protein kinase C eta type (Homo sapiens) (P24723 whole entry): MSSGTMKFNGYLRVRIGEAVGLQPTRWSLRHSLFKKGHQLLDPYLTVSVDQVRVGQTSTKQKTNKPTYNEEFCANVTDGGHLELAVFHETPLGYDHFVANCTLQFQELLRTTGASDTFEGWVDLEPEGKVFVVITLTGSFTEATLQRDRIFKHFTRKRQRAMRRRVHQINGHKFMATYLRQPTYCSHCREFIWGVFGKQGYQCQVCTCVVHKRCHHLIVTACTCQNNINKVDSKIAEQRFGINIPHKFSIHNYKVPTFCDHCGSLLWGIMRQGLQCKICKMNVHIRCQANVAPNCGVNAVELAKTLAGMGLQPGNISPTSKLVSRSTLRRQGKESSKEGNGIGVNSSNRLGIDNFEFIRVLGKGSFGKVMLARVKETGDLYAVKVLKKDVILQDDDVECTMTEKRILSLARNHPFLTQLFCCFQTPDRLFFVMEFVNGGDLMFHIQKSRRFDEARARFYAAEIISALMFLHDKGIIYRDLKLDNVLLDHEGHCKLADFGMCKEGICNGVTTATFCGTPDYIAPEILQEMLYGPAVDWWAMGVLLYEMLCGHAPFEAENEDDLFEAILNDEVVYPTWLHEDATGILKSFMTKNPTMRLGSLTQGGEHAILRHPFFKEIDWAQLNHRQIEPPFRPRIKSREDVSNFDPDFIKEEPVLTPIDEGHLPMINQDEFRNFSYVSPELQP

[9] = target: Protein kinase C eta type (Homo sapiens) (UniProt P24723); conditions: at 1 µM
[10] = target: Protein kinase C gamma type (Homo sapiens) (UniProt P05129); conditions: at 0.1 µM
[11] = target: Protein kinase C gamma type (Homo sapiens) (UniProt P05129); conditions: at 1 µM
[12] = target: T2, Protein kinase C iota type (Homo sapiens) (UniProt P41743); conditions: at 0.1 µM
T2 sequence (whole entry): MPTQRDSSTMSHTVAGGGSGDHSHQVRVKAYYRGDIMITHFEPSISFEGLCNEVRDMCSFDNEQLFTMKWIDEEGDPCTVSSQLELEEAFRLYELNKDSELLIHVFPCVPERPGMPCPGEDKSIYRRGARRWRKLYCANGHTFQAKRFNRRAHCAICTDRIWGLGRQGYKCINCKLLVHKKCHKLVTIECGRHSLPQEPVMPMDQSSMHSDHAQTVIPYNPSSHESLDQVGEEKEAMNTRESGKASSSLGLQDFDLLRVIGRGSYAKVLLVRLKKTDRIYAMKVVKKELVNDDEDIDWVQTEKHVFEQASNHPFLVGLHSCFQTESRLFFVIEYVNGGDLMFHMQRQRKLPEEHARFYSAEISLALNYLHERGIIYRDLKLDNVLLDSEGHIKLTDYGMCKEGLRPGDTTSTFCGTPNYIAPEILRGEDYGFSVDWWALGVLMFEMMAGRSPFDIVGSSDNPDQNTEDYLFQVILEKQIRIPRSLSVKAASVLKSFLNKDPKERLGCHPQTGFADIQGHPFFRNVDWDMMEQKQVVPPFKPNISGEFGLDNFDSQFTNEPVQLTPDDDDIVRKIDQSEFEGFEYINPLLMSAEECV

[13] = target: T2, Protein kinase C iota type (Homo sapiens); conditions: at 1 µM
[14] = target: Protein kinase C theta type (Homo sapiens) (UniProt Q04759); conditions: at 0.1 µM
Chain of Protein kinase C theta type (Homo sapiens) (Q04759 whole entry, looked up): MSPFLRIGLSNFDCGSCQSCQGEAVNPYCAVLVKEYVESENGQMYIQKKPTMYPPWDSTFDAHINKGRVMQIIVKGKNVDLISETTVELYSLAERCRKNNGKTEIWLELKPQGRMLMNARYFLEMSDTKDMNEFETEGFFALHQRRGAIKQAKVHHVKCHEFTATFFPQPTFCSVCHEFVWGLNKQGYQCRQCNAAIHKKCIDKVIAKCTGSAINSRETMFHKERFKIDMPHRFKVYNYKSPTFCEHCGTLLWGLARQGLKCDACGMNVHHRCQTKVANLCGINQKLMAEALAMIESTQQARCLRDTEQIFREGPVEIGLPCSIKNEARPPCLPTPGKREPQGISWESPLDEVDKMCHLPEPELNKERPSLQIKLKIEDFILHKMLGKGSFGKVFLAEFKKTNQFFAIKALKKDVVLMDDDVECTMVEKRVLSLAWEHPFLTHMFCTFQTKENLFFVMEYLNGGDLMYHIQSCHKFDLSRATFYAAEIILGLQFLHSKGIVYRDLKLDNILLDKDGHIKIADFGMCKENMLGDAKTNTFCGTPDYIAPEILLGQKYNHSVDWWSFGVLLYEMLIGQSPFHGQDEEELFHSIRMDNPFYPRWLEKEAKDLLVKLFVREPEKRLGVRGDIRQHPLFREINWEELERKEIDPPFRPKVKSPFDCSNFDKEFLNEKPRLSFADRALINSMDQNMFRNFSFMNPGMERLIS

[15] = target: Protein kinase C theta type (Homo sapiens) (UniProt Q04759); conditions: at 1 µM
[16] = target: Protein kinase C beta type (Homo sapiens) (UniProt P05771); conditions: at 0.1 µM; remark: listed apart in the source
[17] = target: Protein kinase C beta type (Homo sapiens) (UniProt P05771); conditions: at 1 µM; remark: listed apart in the source
[18] = target: T3, Serine/threonine-protein kinase D1 (Homo sapiens) (UniProt Q15139); conditions: at 0.1 µM
T3 sequence (whole entry): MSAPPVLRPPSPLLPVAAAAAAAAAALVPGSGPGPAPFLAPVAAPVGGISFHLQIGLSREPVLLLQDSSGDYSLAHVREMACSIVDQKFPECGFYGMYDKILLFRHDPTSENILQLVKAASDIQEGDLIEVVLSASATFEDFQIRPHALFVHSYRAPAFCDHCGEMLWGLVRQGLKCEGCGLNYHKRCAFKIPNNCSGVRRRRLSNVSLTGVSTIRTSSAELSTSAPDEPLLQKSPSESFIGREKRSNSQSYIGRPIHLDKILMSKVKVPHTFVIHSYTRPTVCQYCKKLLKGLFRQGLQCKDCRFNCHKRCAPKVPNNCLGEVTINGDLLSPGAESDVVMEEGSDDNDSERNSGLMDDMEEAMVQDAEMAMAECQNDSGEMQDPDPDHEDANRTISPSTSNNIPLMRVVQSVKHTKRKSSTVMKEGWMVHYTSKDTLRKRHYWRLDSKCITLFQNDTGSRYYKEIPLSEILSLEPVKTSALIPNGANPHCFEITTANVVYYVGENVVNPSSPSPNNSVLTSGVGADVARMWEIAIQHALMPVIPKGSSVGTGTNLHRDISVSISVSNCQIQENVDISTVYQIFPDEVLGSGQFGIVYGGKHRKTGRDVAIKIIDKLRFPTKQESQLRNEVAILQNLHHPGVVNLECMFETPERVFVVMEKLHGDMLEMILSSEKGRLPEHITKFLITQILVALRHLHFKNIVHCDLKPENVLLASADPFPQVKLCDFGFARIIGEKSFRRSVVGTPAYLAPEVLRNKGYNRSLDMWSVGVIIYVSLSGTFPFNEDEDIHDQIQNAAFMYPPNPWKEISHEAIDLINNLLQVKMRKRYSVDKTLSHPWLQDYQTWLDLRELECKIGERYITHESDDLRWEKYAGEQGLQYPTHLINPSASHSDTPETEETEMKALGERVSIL

[19] = target: T3, Serine/threonine-protein kinase D1 (Homo sapiens); conditions: at 1 µM
[20] = target: T4, Serine/threonine-protein kinase D2 (Homo sapiens) (UniProt Q9BZL6); conditions: at 0.1 µM;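 further: reported percent inhibition values are means, part of the GSK PKIS kinase panel screen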
T4 sequence (whole entry): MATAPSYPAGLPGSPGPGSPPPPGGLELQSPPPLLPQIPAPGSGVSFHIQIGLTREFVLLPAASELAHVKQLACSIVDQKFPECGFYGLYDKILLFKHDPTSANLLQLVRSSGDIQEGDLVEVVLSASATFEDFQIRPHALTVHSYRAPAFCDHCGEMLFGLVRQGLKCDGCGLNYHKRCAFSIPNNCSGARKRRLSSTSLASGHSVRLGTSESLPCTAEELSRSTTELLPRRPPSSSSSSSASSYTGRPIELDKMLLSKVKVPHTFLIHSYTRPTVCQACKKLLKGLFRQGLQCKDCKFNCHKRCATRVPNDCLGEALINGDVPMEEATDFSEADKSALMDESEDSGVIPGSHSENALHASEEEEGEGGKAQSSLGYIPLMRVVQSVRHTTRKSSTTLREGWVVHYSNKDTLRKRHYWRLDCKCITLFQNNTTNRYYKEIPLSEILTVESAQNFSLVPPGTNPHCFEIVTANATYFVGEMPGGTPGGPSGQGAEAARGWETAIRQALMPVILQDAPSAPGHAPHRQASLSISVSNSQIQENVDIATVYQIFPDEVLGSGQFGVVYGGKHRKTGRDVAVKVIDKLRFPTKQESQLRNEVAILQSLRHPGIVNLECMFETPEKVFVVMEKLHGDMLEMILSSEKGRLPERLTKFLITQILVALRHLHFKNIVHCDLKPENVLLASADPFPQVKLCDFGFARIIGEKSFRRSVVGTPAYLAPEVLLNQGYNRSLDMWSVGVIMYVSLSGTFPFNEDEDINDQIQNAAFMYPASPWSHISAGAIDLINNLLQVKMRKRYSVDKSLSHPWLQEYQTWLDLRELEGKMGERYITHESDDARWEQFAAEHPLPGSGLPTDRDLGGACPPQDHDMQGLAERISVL

Structure (SMILES)	inhibition [1] [%]	inhibition [2] [%]	inhibition [3] [%]	inhibition [4] [%]	inhibition [5] [%]	inhibition [6] [%]	inhibition [7] [%]	inhibition [8] [%]	inhibition [9] [%]	inhibition [10] [%]	inhibition [11] [%]	inhibition [12] [%]	inhibition [13] [%]	inhibition [14] [%]	inhibition [15] [%]	inhibition [16] [%]	inhibition [17] [%]	inhibition [18] [%]	inhibition [19] [%]	inhibition [20] [%]
COC(=O)c1ccc2c(c1)C(=Cc1cc(Br)c(O)c(Br)c1)C(=O)N2	-0.14	1.68	0.85	0.87	2.31	-0.23	-0.51	2.26	3.91	1.07	0.79	1.17	0.96	1.25	1.86	1.12	1.9	5.07	7.26	4.47
OCc1ccc(-c2nc(-c3ccccn3)c(-c3ccc4c(c3)OCO4)[nH]2)cc1	3.18	1.99	1.95	1.27	2.06	0.21	0.2	3.79	1.71	1.49	1.5	2.1	3.65	2.3	0.86	0.63	0.97	4.39	8.27	4.75
COc1cccc(-n2ncc3c(N/N=C/c4ccc(S(C)(=O)=O)cc4)ncnc32)c1	2.37	-3.29	-0.93	-3.07	-0.59	2.22	7.27	1.23	2.85	1.86	3.18	2.06	0.98	-0.11	1.19	2.19	13.3	-2.12	-1.45	-2.64
Cc1ccc2c(-c3ccnc(Nc4ccc5c(c4)OCCO5)n3)c(-c3ccc(C(F)(F)F)cc3)nn2n1	-0.78	4.47	7.16	0.21	1.55	2.2	2.03	0.94	3.26	1.27	3.76	0.29	1.15	1.61	2.73	0.24	2.06	1.11	3.32	2.13
CN(c1ccc(NC(=O)Nc2ccc(OC(F)(F)F)cc2)cc1)c1ccnc(Nc2cccc(S(N)(=O)=O)c2)n1	0.37	1.4	2.04	0.02	0.85	0.45	0.52	0.81	-0.51	2.48	2.99	0.52	-0.73	0.61	0.96	-0.08	0.69	2.95	4.48	3.68
NS(=O)(=O)c1cccc(-c2cc3ccncc3cc2OCc2ccccc2)c1	0.97	1.81	3.34	1.18	1.96	-0.33	0.71	2.45	2.7	3.28	4.07	2.51	3.39	2.29	1.87	2.02	2.23	4.25	7.09	5.29
NS(=O)(=O)c1ccc(N/N=C2\C(=O)Nc3ccc(Cl)cc32)cc1	2.36	3.49	4.12	0.69	1.45	1.35	2.75	4.13	4.71	-1.84	4.85	1.02	0.75	2.29	4.86	0.92	1.29	2.46	7.47	3.87
Nc1nccc(-c2c(-c3ccc(F)cc3)ncn2CCCN2CCOCC2)n1	0.38	3.31	9.33	0.84	4.5	1.5	7.05	4.26	7.49	3.25	6.84	3.1	3.21	2.24	3.31	3.01	7.42	4.07	5.03	5.14
Cc1cc(Cl)cc2c1NC(=O)C2=NNc1ccc(S(N)(=O)=O)cc1	0.95	1.21	1.37	0.07	-0.61	0.78	2.56	-0.95	2.95	0.4	1.99	0.57	0.13	1.67	3.19	0.04	1.07	2.49	2.15	2.28
FC(F)(F)c1ccc(-c2nn3ncccc3c2-c2ccnc(Nc3ccc4c(c3)OCCO4)n2)cc1	1.11	6.1	6.96	0.99	1.28	8.14	11.9	1.27	6.69	5.17	5.47	6.58	3.53	2.52	5.32	5.29	6.33	2.27	-1.71	0.7
COc1cc2ncnc(Nc3ccc(C)c(O)c3)c2cc1OC	1.3	2.17	3.17	1.06	3.24	1.28	5.43	3.76	0.65	2.11	7.37	3.5	1.78	3.41	5.28	2.8	5.81	4.73	9.92	5.41
CCS(=O)(=O)c1ccc(OC)c(Nc2nccc(N(C)c3ccc4c(C)n[nH]c4c3)n2)c1	-0.7	2.41	0.84	0.55	1.48	0.4	-2.93	3.8	6.38	0.63	3.15	2.77	2.66	2.68	2.9	1.61	2.71	4.99	6.33	4.18
ON=C1CCc2cc(-c3nc(C4CCNCC4)[nH]c3-c3ccncc3)ccc21	-0.07	1.54	18.8	1.13	2.47	-0.12	11.1	-0.55	2.63	-1.91	-1.84	-0.01	4.71	-0.55	1.23	0.45	7.96	0.36	5.6	1.54
